Experimental data from PubChem BioAssay (NCATS).
Results filed as inconclusive are left out. Calls of active or inactive are those of the source. Calls follow the shape of the dose curve; as a rule, active = well fitted curve in the direction sought with a large enough effect; inconclusive = small, poorly fitted or top-dose-only effect, or another doubt; inactive = no such curve, though single readings can be large; an effect the other way counts as inactive or inconclusive.

Tests used:
[1] = S16 Schwann cell viability assay (CellTiter-Glo assay) (AID 624031);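 also: cellular ATP luminescence as a viability measure; nearly all actives have a fitted effect of over 70% in size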
How it was run: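 Native S16 Schwann cells (rat), serum-containing medium, overnight attachment then 24 h drug exposure at 37 °C/5% CO2. CellTiter-Glo ATP signal; normalized to cell-free and vehicle wells.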

3D7 = test: qHTS profiling for inhibitors of Plasmodium falciparum proliferation (AID 504749); also: nearly all actives have a fitted effect of over 60% in size; also: potency is read from the fitted curve at half-maximal effect; details: P. falciparum in erythrocytes, SYBR Green DNA, 72 h; series mostly up to 28.7 µM
How it was run: (§1)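 Three-day growth assay of blood-stage parasites in erythrocytes (0.3% parasitemia, 2.5% hematocrit) at 37 C, 5% CO2, quantified by SYBR Green DNA staining after overnight detergent lysis.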

AA1029 = test: as above; details: P. falciparum in erythrocytes, SYBR Green DNA, 72 h; series mostly up to 28.7 µM
How it was run: as §1

ATS189 = test: as above; details: P. falciparum in erythrocytes, SYBR Green DNA, 72 h; series mostly up to 28.7 µM
How it was run: as §1

ATS95 = test: as above; details: P. falciparum in erythrocytes, SYBR Green DNA, 72 h; series mostly up to 28.7 µM
How it was run: as §1

CP238 = test: as above; details: P. falciparum in erythrocytes, SYBR Green DNA, 72 h; series mostly up to 28.7 µM
How it was run: as §1

CP262 = test: as above; details: P. falciparum in erythrocytes, SYBR Green DNA, 72 h; series mostly up to 28.7 µM
How it was run: as §1

DFO2036 = test: as above; details: P. falciparum in erythrocytes, SYBR Green DNA, 72 h; series mostly up to 28.7 µM
How it was run: as §1

ECU = test: as above; details: P. falciparum in erythrocytes, SYBR Green DNA, 72 h; series mostly up to 28.7 µM
How it was run: as §1

JCK = test: as above; details: P. falciparum in erythrocytes, SYBR Green DNA, 72 h; series mostly up to 28.7 µM
How it was run: as §1

P94_40 = test: as above; details: P. falciparum in erythrocytes, SYBR Green DNA, 72 h; series mostly up to 28.7 µM
How it was run: as §1

PC49 = test: as above; details: P. falciparum in erythrocytes, SYBR Green DNA, 72 h; series mostly up to 28.7 µM
How it was run: as §1

TAB109 = test: as above; details: P. falciparum in erythrocytes, SYBR Green DNA, 72 h; series mostly up to 12.8 µM
How it was run: as §1

[2] = Confirmation and Secondary Assay for Modulators of Hemoglobin Beta Chain Splicing at IVS2 654 locus (AID 910);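 also: HeLa cells stably carrying EGFP split by mutant beta-globin IVS2-654 intron; per-well total GFP intensity by laser scanning cytometry after 2-day treatment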
How it was run: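 Readout: per-well total peak green fluorescence (488 nm ex, 500–520 nm em) from objects 5–250 µm, reflecting correct splicing of an EGFP-654 reporter. Compounds were applied for 2 days at 37 °C to overnight-plated HeLa EGFP-654 cells; controls were DMSO and 500 nM IVS2-654 PNA.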

CP192 = test: qHTS profiling for inhibitors of Plasmodium falciparum proliferation (AID 504749); also: nearly all actives have a fitted effect of over 60% in size; also: potency is read from the fitted curve at half-maximal effect; details: P. falciparum in erythrocytes, SYBR Green DNA, 72 h; series mostly up to 28.7 µM
How it was run: as §1

CP211 = test: as above; details: P. falciparum in erythrocytes, SYBR Green DNA, 72 h; series mostly up to 28.7 µM
How it was run: as §1

CP269 = test: as above; details: P. falciparum in erythrocytes, SYBR Green DNA, 72 h; series mostly up to 28.7 µM
How it was run: as §1

CP305 = test: as above; details: P. falciparum in erythrocytes, SYBR Green DNA, 72 h; series mostly up to 28.7 µM
How it was run: as §1

CP329 = test: as above; details: P. falciparum in erythrocytes, SYBR Green DNA, 72 h; series mostly up to 28.7 µM
How it was run: as §1

DIV30 = test: as above; details: P. falciparum in erythrocytes, SYBR Green DNA, 72 h; series mostly up to 28.7 µM
How it was run: as §1

Measured: Potency

C[C@]12CC[C@H](O)CC1=CCC1C2CC[C@]2(C)C(=O)CC[C@@H]12 (stereo not given in full)
not listed: [2] | CP192 | CP211 | CP269 | CP305 | CP329 | DIV30
inactive: all other assays above

O=C1c2ccccc2-c2cccc3cccc1c23
inactive: [2]

COc1cc2c(cc1-c1cc3cc4ccoc4cc3oc1=O)OCO2
inactive: [2]

CCNC[C@H](O)c1cccc(O)c1
not listed: [2]
inactive: all other assays above

CCOCN(C(=O)CCl)c1c(C)cccc1CC
inactive: [2]

C=CCc1ccc2c(c1)OCO2
inactive: [2]

CCc1cccc(CC)c1N(COC)C(=O)CCl
inactive: [2]

ClC(Cl)=C(c1ccc(Cl)cc1)c1ccc(Cl)cc1
inactive: [2]

C/C=C/c1ccc2c(c1)OCO2
inactive: [2]

C[N+]1([O-])[C@@H]2CC(OC(=O)[C@@H](CO)c3ccccc3)C[C@@H]1[C@H]1O[C@H]12 (stereo not given in full)
not listed: [2]
inactive: all other assays above

ClC1=C(Cl)C2(Cl)C3C4C=CC(C4)C3C1(Cl)C2(Cl)Cl (stereo not given)
inactive: [2]

CNC(=O)O/N=C/C(C)(C)SC
inactive: [2]

O=C(O)COc1ccc(Cl)cc1Cl
inactive: [2]

CCNc1nc(Cl)nc(NC(C)C)n1
inactive: [2]

ClC1=C(Cl)C2(Cl)C3C(Cl)C=CC3C1(Cl)C2(Cl)Cl (stereo not given)
inactive: [2]

COc1cc2c(cc1O)CC1c3c(cc(O)c(OC)c3-2)CCN1C (stereo not given)
inactive: [2]

COP(=S)(OC)Oc1ccc([N+](=O)[O-])cc1
inactive: [2]

C=CCc1ccc(OC)cc1
inactive: [2]

O=S1OCC2C(CO1)C1(Cl)C(Cl)=C(Cl)C2(Cl)C1(Cl)Cl (stereo not given)
inactive: [2]

COC(=O)NC(=S)Nc1ccccc1NC(=S)NC(=O)OC
inactive: [2]

c1ccc(N=Nc2ccccc2)cc1
inactive: [2]

ClC1=C(Cl)C2(Cl)C3C4CC(C5OC45)C3C1(Cl)C2(Cl)Cl (stereo not given)
not listed: ATS95 | CP262 | P94_40
inactive: all other assays above

CC(C)c1c(CN(C)[C@@H](C)Cc2ccccc2)n(C)n(-c2ccccc2)c1=O
not listed: [2]
inactive: all other assays above

C[C@@]12CC[C@H]3[C@@H](CC[C@@H]4C[C@H]5S[C@H]5C[C@]43C)[C@H]1CC[C@H]2O
not listed: [2]
inactive: all other assays above

C[C@H](N)[C@@H](O)c1ccccc1
not listed: [2]
inactive: all other assays above

CC(=O)O[C@H]1CC[C@@]2(C)C(=CC[C@@H]3[C@H]2CC[C@]2(C)C(=O)CC[C@H]32)C1
not listed: [2]
inactive: all other assays above

C[C@H]1CN(C2CCC(C#N)(c3ccc(F)cc3)CC2)CC[C@@]1(C(=O)O)c1ccccc1 (stereo not given in full)
not listed: [2]
inactive: all other assays above

CC[C@@H]1[C@@H]2C[C@H]3[C@H]4N(C)c5ccccc5[C@@]45C[C@@H]([C@@H]2[C@@H]5O)N3[C@H]1O
not listed: P94_40 | PC49 | [2]
inactive: all other assays above

CC[C@@]1(c2ccc(N)cc2)CCC(=O)NC1=O
not listed: [2]
inactive: all other assays above

COc1ccc2c(c1OC)CN1CCc3cc4c(cc3[C@H]1C2)OCO4
active: AA1029 2510 nM | ATS95 2510 nM | CP192 2030 nM | CP211 2030 nM | CP238 3550 nM | CP262 1610 nM | CP269 2030 nM | CP305 2280 nM | CP329 1610 nM | DIV30 2560 nM | P94_40 2510 nM | TAB109 2240 nM
inactive: [1]

C[N+]1(C)[C@@H]2CC[C@H]1CC(OC(=O)[C@@H](CO)c1ccccc1)C2 (stereo not given in full)
not listed: [2]
inactive: all other assays above

CC1=C2[C@@H]3OC(=O)[C@@H](C)[C@@H]3CC[C@]2(C)C=CC1=O
not listed: AA1029 | ATS189 | CP238 | DFO2036 | TAB109 | [2]
inactive: all other assays above

C[C@H](NC(C)(C)C)C(=O)c1cccc(Cl)c1
not listed: [2]
inactive: all other assays above

O=C(O)CNCP(=O)(O)O
inactive: [2]

C[C@@]12CCC(=O)C=C1C=C[C@H]1[C@H]3CC[C@](O)(CCC(=O)O)[C@]3(C)CC[C@@H]12
not listed: [2]
inactive: all other assays above

CNC[C@H](O)c1ccc(O)cc1
not listed: [2]
inactive: all other assays above

CC(=O)OCC(=O)[C@@H]1CC[C@H]2[C@H]3CC[C@H]4C[C@@H](O)CC[C@]4(C)[C@@H]3C(=O)C[C@@]12C
not listed: [2]
inactive: all other assays above

C#CCN(C)[C@@H](C)Cc1ccccc1
not listed: [1] | TAB109 | [2]
inactive: all other assays above

CN(C)C(=O)Oc1cc(OC(=O)N(C)C)cc([C@@H](O)CNC(C)(C)C)c1
not listed: [2]
inactive: all other assays above

C[N+]1([O-])[C@@H]2CC[C@H]1CC(OC(=O)[C@@H](CO)c1ccccc1)C2 (stereo not given in full)
not listed: [2]
inactive: all other assays above
